This excerpt belongs to a sample that is enriched for hits.
Tg IFNy HTS: T. gondii growth inhibition with IFN-gamma, primary screen, cell-based; Toxoplasma gondii growth in IFN-gamma-treated host cells; active compounds read low; 69,000 tested, 3.8% active; activity change, negative = inhibition, % (no concentration beside the values); in the data active = activity change below about -70%, passing the limit was not always enough;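 note: host cells are HeLa cells infected with Toxoplasma gondii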
A number is an active result; ! = not active in a repeat.

How did CN(C(=O)c1ccsc1)C(Cc1ccccc1)C1CCN(C(=O)c2cnn(-c3ccccc3)c2)CC1 (centres undefined) do in these assays?
Tg IFNy HTS: inactive

What do the screens show for `Cn1ccc2c(-c3cccc(O)c3)ccnc21`?
Tg IFNy HTS: -77

How did Cc1cc(C(F)F)nn1CC(=O)NCc1ccc(-c2ncncc2C(=O)N(C)C)cc1 do in these assays?
Tg IFNy HTS: inactive

What do the screens show for `Nc1nc2ccc(Cl)cc2c2nc(-c3ccco3)nn12`?
Tg IFNy HTS: inactive

How did CC1(C(=O)NCc2ccc(F)cc2F)CCN(C(=O)c2ccc(C(C)(C)C)cc2)CC1 do in these assays?
Tg IFNy HTS: -90.8

Results for CC(c1cccc(-c2cc(O)cc(C(=O)O)c2)c1)N(C)C (centres undefined) ?
Tg IFNy HTS: inactive

How did OC(CN1CCN(c2ncccn2)CC1)c1ccc(F)cc1 (centres undefined) do in these assays?
Tg IFNy HTS: inactive

Results for COc1ccc(-n2cc(CNC(C)c3csc(C)n3)c(-c3ccccc3Cl)n2)cc1 (centres undefined) ?
Tg IFNy HTS: inactive

Results for COc1ccc(C(=O)NCCc2sc(-c3ccc(OC)cc3)nc2C)cc1 ?
Tg IFNy HTS: inactive

Results for CCOc1ccc(CCNC(=O)c2c(O)c3ccccc3[nH]c2=O)cc1OCC ?
Tg IFNy HTS: inactive

How did CCC(NC(=O)Cn1nnc2ccccc2c1=O)c1ccccn1 (centres undefined) do in these assays?
Tg IFNy HTS: inactive

Results for CC(C)(C)c1cc(-c2cc(C(F)(F)F)[nH]n2)c2c(c1)C(C)(C)CC2 ?
Tg IFNy HTS: -87

What do the screens show for `COc1ccc(C=O)c(OC)c1`?
Tg IFNy HTS: inactive

How did CCCN1CCN(c2ncnc3sc(C(=O)NCCc4c[nH]c5ccc(Cl)cc45)c(C)c23)CC1 do in these assays?
Tg IFNy HTS: -85

Results for Cc1ccc(NC(=O)CN2C(=O)CCc3cc(S(=O)(=O)N4CCC(C)CC4)ccc32)c(C)c1 ?
Tg IFNy HTS: inactive

Results for Cc1ccc(C(=O)NCCc2sc(-c3ccc(Cl)cc3)nc2C)cc1C ?
Tg IFNy HTS: inactive

What do the screens show for `Cc1ccc(CN(C(=O)c2cnc(-c3cccnc3)nc2)C2CC2)s1`?
Tg IFNy HTS: inactive

What do the screens show for `COc1cccc(Nc2ncccc2C(=O)NC(C)c2cnn(C)c2C)c1` (centres undefined)?
Tg IFNy HTS: inactive

What do the screens show for `Cc1ccc(NC(=O)CSc2nnc(-c3ccncc3)n2-c2ccccc2)cc1`?
Tg IFNy HTS: inactive

How did CCOC(=O)c1nc(Nc2cccc(C)c2)c2ccccc2n1 do in these assays?
Tg IFNy HTS: inactive

How did Cc1nc(-c2ccc(F)cc2)sc1CCNC(=O)COc1ccccc1 do in these assays?
Tg IFNy HTS: inactive

Results for O=c1[nH]n(CCO)c(=O)c2cccnc12 ?
Tg IFNy HTS: inactive

Results for Cc1ccc(CN2CCC3(CC2)CNC(=O)CO3)s1 ?
Tg IFNy HTS: inactive

How did Cc1cc(-c2ccnc3c2ccn3C)c(=O)[nH]c1C do in these assays?
Tg IFNy HTS: inactive

Results for Nc1nc(Cl)nc2c1ncn2C1OC(CO)C(O)C1F (centres undefined) ?
Tg IFNy HTS: -78.4

How did CCOC(=O)c1ccc(NC(=O)NCC(c2cccnc2)c2cn(CC)c3ccccc23)cc1 (centres undefined) do in these assays?
Tg IFNy HTS: -101.8

Results for COc1cc2c(cc1OC)C(c1ccccc1)=NCC2 ?
Tg IFNy HTS: inactive

What do the screens show for `CCN1CCN(CC(=O)Nc2ccccc2C(F)(F)F)CC1`?
Tg IFNy HTS: inactive

What do the screens show for `COc1ccccc1CC(=O)Nc1ccc(-c2nc(Cn3nc(C)cc3C)c(C)o2)cc1`?
Tg IFNy HTS: -80.0

What do the screens show for `O=C(c1cn[nH]c1-n1cnnn1)N1CCCC(CCc2ccc(F)cc2)C1` (centres undefined)?
Tg IFNy HTS: inactive

How did CCCCCCCCCCCC1C(=O)C(=O)CC(=O)C1=O do in these assays?
Tg IFNy HTS: -82!

Results for Cc1ccsc1S(=O)(=O)N1CC[C@@H]2OCCN(C(C)C)[C@@H]2C1 ?
Tg IFNy HTS: inactive

How did Cc1nc2c(C)cccc2cc1C(=O)N1CCC2(CCN(C)CC2)C1 do in these assays?
Tg IFNy HTS: inactive

How did COc1cc(C(=O)N2CCc3c([nH]c4ccccc34)C2c2ccc(SC)cc2)cc(OC)c1OC (centres undefined) do in these assays?
Tg IFNy HTS: inactive

Results for Cc1cc(NC(=O)CN2CCN(S(=O)(=O)N3CCCC3)CC2)no1 ?
Tg IFNy HTS: inactive

What do the screens show for `O=C(O)c1nccnc1C(=O)NCc1csc2ccc(Cl)cc12`?
Tg IFNy HTS: inactive

Results for O=C(Nc1cc(C(F)(F)F)cc(C(F)(F)F)c1)NC1CCc2ccccc2O1 (centres undefined) ?
Tg IFNy HTS: -82.1

Results for O=C(c1ccco1)N1CCc2ncc(CNc3ccccn3)n2CC1 ?
Tg IFNy HTS: inactive

What do the screens show for `O=C(/C=C/c1ccc(Cl)cc1)NCCc1ccccc1`?
Tg IFNy HTS: inactive

How did CCCCS(=O)(=O)N1CCC2(CC2C(=O)N(C)Cc2ccccn2)C1 (centres undefined) do in these assays?
Tg IFNy HTS: inactive

How did Cc1nc(-c2ccc(F)cc2)sc1-c1ccc(SCc2ccccn2)nn1 do in these assays?
Tg IFNy HTS: inactive

How did C[C@H](CO)N1C[C@H](C)[C@H](CN(C)C(=O)[C@@H](Cc2ccccc2)N(C)C)OCc2ccccc2-c2c(n(C)c3ccccc23)C1=O do in these assays?
Tg IFNy HTS: -72

Results for Cc1cc(C(=O)N2CC[C@@H]3OCCN(Cc4cccnc4)[C@@H]3C2)n[nH]1 ?
Tg IFNy HTS: inactive

Results for CNc1cc(-c2ccccc2OCCn2ccnc2)c2cc[nH]c2n1 ?
Tg IFNy HTS: inactive

How did CCN(CC)CC1CN(Cc2csc(C)n2)Cc2nccn2C1 (centres undefined) do in these assays?
Tg IFNy HTS: inactive

What do the screens show for `Cc1ccc(C)c(NC(=O)CSc2ncc(-c3ccc(F)cc3)n2Cc2ccco2)c1`?
Tg IFNy HTS: inactive

Results for COc1cc(-c2coc3cc(OCc4ccccc4)c(OC)c(O)c3c2=O)cc(O)c1OC ?
Tg IFNy HTS: -85.9

What do the screens show for `O=C(NC(=O)c1ccccc1O)c1ccoc1`?
Tg IFNy HTS: -84

Results for CCn1cnnc1CCNc1nc(-c2ccncc2)nc2c1CCNC2 ?
Tg IFNy HTS: inactive

What do the screens show for `CCc1ccc(S(=O)(=O)N2CCc3nc(-c4ccc(OC)c(OC)c4)sc3C2)cc1`?
Tg IFNy HTS: inactive

Results for O=C(c1n[nH]c2c1CCN(Cc1cccs1)C2)N1CCOCC1 ?
Tg IFNy HTS: inactive

Results for CCN(CC)[C@@H]1CCO[C@]2(CCN(C(=O)Cc3cccc(F)c3)C2)C1 ?
Tg IFNy HTS: inactive

What do the screens show for `COc1ccc(OC)c(S(=O)(=O)Oc2ccccn2)c1`?
Tg IFNy HTS: inactive

How did Cc1ccc(S(=O)(=O)c2ncsc2SCc2ccc(Cl)cc2Cl)cc1 do in these assays?
Tg IFNy HTS: -94

How did COc1ccc(S(=O)(=O)NCc2nc(-c3ccc(C)cc3)oc2C)cc1Cl do in these assays?
Tg IFNy HTS: inactive

Results for CC(NC(=O)C(c1ccc(Cl)cc1)N(C)C)c1nc2ccccc2s1 (centres undefined) ?
Tg IFNy HTS: inactive

How did Cc1ccc(NC(=O)c2ccoc2)cc1NCC#N do in these assays?
Tg IFNy HTS: inactive

Results for O=C(Nc1ccc(Cl)cc1)OC1CN(C(c2ccccc2)c2ccccc2)C1 ?
Tg IFNy HTS: inactive

How did O=C(CCSc1cccs1)Nc1cccc(C(F)(F)F)c1 do in these assays?
Tg IFNy HTS: inactive

Results for CCOc1ccc(-c2nc(Cn3nnc(C(=O)Nc4c(C)cccc4C)c3C)c(C)o2)cc1 ?
Tg IFNy HTS: -94

Results for Cc1ccc(CN(CCCN2CCOCC2)Cc2cncc3c(Cl)[nH]nc23)o1 ?
Tg IFNy HTS: inactive

Results for Cn1nnnc1SCC(=O)N1CCOCC1 ?
Tg IFNy HTS: inactive

What do the screens show for `Cc1ccc(C)c(NC(=O)CN2C(=O)CCc3cc(S(=O)(=O)N4CCCCC4C)ccc32)c1` (centres undefined)?
Tg IFNy HTS: inactive

How did COc1cc2c(cc1CN1CCCN(c3ccccc3)CC1)OCO2 do in these assays?
Tg IFNy HTS: inactive
